# Laboratory results published in PubChem BioAssay (NCI).
# About 79,000 compounds went through this panel and 15% of them were active in at least one assay; those are over-represented in the sample as a whole. A number with no mark means an inactive call. Calls of active or inactive are those of the source. Rule as the data show it: active = growth inhibition above about 70%; inactive = the rest. Residues, ends and D or L forms follow the SMILES beside them. *: point of attachment. Fmoc = O=C(OCC1c2ccccc2-c2ccccc21)*; Boc = CC(C)(C)OC(=O)*
# Experiment: NCI Yeast Anticancer Drug Screen. Data for the mgt1 strain (AID 153)
# Details: S. cerevisiae mgt1 mutant growth inhibition; at 1.2 µM; stronger effect = higher value
# Method in brief: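 Yeast mgt1 strain (DNA repair/cell-cycle alteration panel) exposed to compounds; growth inhibition measured relative to vehicle-treated controls.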
row,Compound,growth inhibition [%]
1,CC(C)C(=O)CC(Sc1ccc(N)cc1)c1ccccc1 (configuration not stated),-2
2,CC(C)OP(=O)(OC(C)C)/C(Cl)=N/Nc1ccc([N+](=O)[O-])cc1,-21
3,O=[N+]([O-])c1cc(Cl)ccc1S(=O)(=O)c1ccc(Cl)cc1[N+](=O)[O-],-29
4,CCCCCCNCCCNc1c2cc(OC)ccc2nc2cccc([N+](=O)[O-])c12,0
5,N#CCC(=O)N/N=C(\c1ccccc1)C(c1ccccc1)C1(O)C(=O)Nc2c(Cl)ccc(Cl)c21 (configuration not stated),1
6,CN(C)CCNCCCNc1c2ccccc2nc2cccc([N+](=O)[O-])c12,4
7,CCC[CH2][Ge]([CH2]CCC)([CH2]CCC)[O]C(=O)C(O)c1ccccc1 (configuration not stated),-1
8,COc1ccc(-c2cc(-c3cc(C)cc(Cl)c3O)nc3[nH]c(=S)[nH]c(=S)c23)cc1,-1
9,O=[N+]([O-])c1ccc(/C=C\c2ccc3c(c2)OCO3)c([N+](=O)[O-])c1,-2
10,O=C1c2ccccc2N2OC3(N4CCCC4)CCCCC3C12c1ccccc1 (configuration not stated),-18
11,CC(C)OC(=O)NNc1cc(Cl)ccc1Cl,-4
12,Cc1oc2ccccc2c(=O)c1Cn1nnc2ccccc21,0
13,CC1(C)OC(=O)C(=Cc2ccc([N+](=O)[O-])s2)C(=O)O1,-8
14,CCN(CC)CCCNc1ccc([N+](=O)[O-])c2nc3ccc(OC)cc3c(NCCCN(CC)CC)c12,2
15,COc1cccc(/C=C2\S/C(=N/Nc3nc(-c4ccc([N+](=O)[O-])cc4)cs3)NC2=O)c1O,9
16,OC(Cc1cccc2ccccc12)CN1CCC(c2ccccc2)CC1 (configuration not stated),64
17,C1=CCN([B-](c2ccccc2)[C+]2CCCCC2)C=C1,-2
18,O=[N+]([O-])c1cc[n+]([O-])c(Cl)c1,12

row,Compound,growth inhibition [%]
1,CCCNC(=O)OCc1c(COC(=O)NCCC)c(-c2ccc(Cl)c(Cl)c2)n2c1CCC2,-48
2,CC1(C)CC(=O)C(C(=O)Nc2cccs2)=C(O)C1,10
3,O=C(NO)c1coc2ccccc2c1=O,-2
4,COc1ccc(C(C)c2cc3c(cc2OCC(C)=O)OCO3)cc1 (configuration not stated),-3
5,CCS(=O)(=O)Nc1ccc(Nc2c3ccccc3nc3ccccc23)c(OC)c1,-28
6,O=S(=O)(c1ccccc1)N1CN2CN(C1)CN(S(=O)(=O)c1ccccc1)C2,0
7,CC1=NN(C(=O)c2ccccc2O)C(=O)/C1=C/c1ccco1,-5
8,O=C1C=C(Br)C(=O)c2ccccc21,11
9,C[N+](C)([O-])CCCNc1c2ccccc2nc2cccc([N+](=O)[O-])c12,-5
10,Cc1cccc2c(NCCCN(C)C)c3c([N+](=O)[O-])ccc(C)c3nc12,8
11,OC1(c2ccccc2)C2CC=CC2C1(c1ccccc1)c1ccccc1 (configuration not stated),-4
12,C[n+]1c(-c2ccc(/C=N/NC(=O)c3ccc(C(=O)N/N=C/c4ccc(-c5cn6ccccc6[n+]5C)cc4)cc3)cc2)cn2ccccc21,13
13,CCN(CC)CCC(=O)Nc1ccc2sc3ccccc3c(=O)c2n1,-1
14,O=[N+]([O-])c1ccc2nc(=S)[nH]n2c1,0
15,O=C(c1ccccc1)[C@H]1Nc2ccc(Cl)cc2[C@H]2OCCC[C@@H]12,-19
16,COc1cc([N+](=O)[O-])c2ncccc2c1Br,-2
17,O=S(=O)(c1cccc(C(F)(F)F)c1)N1c2ccccc2-n2cccc2C1c1cccnc1 (configuration not stated),-43
18,CC(C)(C)OC(=O)NCCCCC(NC(=O)C(Cc1c[nH]c2ccccc12)NC(=O)OCC1c2ccccc2-c2ccccc21)C(=O)O (configuration not stated) (Fmoc-Trp-Lys(Boc)-OH; configuration not given here),0

# Same assay, conditions: S. cerevisiae mgt1 mutant growth inhibition; at 3.7 µM; stronger effect = higher value
row,Compound,growth inhibition
1,CC(C)C(=O)CC(Sc1ccc(N)cc1)c1ccccc1 (configuration not stated),-5%
2,CC(C)OP(=O)(OC(C)C)/C(Cl)=N/Nc1ccc([N+](=O)[O-])cc1,-29%
3,O=[N+]([O-])c1cc(Cl)ccc1S(=O)(=O)c1ccc(Cl)cc1[N+](=O)[O-],-27%
4,CCCCCCNCCCNc1c2cc(OC)ccc2nc2cccc([N+](=O)[O-])c12,0%
5,N#CCC(=O)N/N=C(\c1ccccc1)C(c1ccccc1)C1(O)C(=O)Nc2c(Cl)ccc(Cl)c21 (configuration not stated),-1%
6,CN(C)CCNCCCNc1c2ccccc2nc2cccc([N+](=O)[O-])c12,18%
7,CCC[CH2][Ge]([CH2]CCC)([CH2]CCC)[O]C(=O)C(O)c1ccccc1 (configuration not stated),-1%
8,COc1ccc(-c2cc(-c3cc(C)cc(Cl)c3O)nc3[nH]c(=S)[nH]c(=S)c23)cc1,-2%
9,O=[N+]([O-])c1ccc(/C=C\c2ccc3c(c2)OCO3)c([N+](=O)[O-])c1,2%
10,O=C1c2ccccc2N2OC3(N4CCCC4)CCCCC3C12c1ccccc1 (configuration not stated),-7%
11,CC(C)OC(=O)NNc1cc(Cl)ccc1Cl,2%
12,Cc1oc2ccccc2c(=O)c1Cn1nnc2ccccc21,2%
13,CC1(C)OC(=O)C(=Cc2ccc([N+](=O)[O-])s2)C(=O)O1,15%
14,CCN(CC)CCCNc1ccc([N+](=O)[O-])c2nc3ccc(OC)cc3c(NCCCN(CC)CC)c12,2%
15,COc1cccc(/C=C2\S/C(=N/Nc3nc(-c4ccc([N+](=O)[O-])cc4)cs3)NC2=O)c1O,23%
16,OC(Cc1cccc2ccccc12)CN1CCC(c2ccccc2)CC1 (configuration not stated),72% (active)
17,C1=CCN([B-](c2ccccc2)[C+]2CCCCC2)C=C1,-1%
18,O=[N+]([O-])c1cc[n+]([O-])c(Cl)c1,-4%

row,Compound,growth inhibition
1,CCCNC(=O)OCc1c(COC(=O)NCCC)c(-c2ccc(Cl)c(Cl)c2)n2c1CCC2,-35%
2,CC1(C)CC(=O)C(C(=O)Nc2cccs2)=C(O)C1,18%
3,O=C(NO)c1coc2ccccc2c1=O,2%
4,COc1ccc(C(C)c2cc3c(cc2OCC(C)=O)OCO3)cc1 (configuration not stated),-2%
5,CCS(=O)(=O)Nc1ccc(Nc2c3ccccc3nc3ccccc23)c(OC)c1,-35%
6,O=S(=O)(c1ccccc1)N1CN2CN(C1)CN(S(=O)(=O)c1ccccc1)C2,7%
7,CC1=NN(C(=O)c2ccccc2O)C(=O)/C1=C/c1ccco1,27%
8,O=C1C=C(Br)C(=O)c2ccccc21,18%
9,C[N+](C)([O-])CCCNc1c2ccccc2nc2cccc([N+](=O)[O-])c12,-10%
10,Cc1cccc2c(NCCCN(C)C)c3c([N+](=O)[O-])ccc(C)c3nc12,20%
11,OC1(c2ccccc2)C2CC=CC2C1(c1ccccc1)c1ccccc1 (configuration not stated),-2%
12,C[n+]1c(-c2ccc(/C=N/NC(=O)c3ccc(C(=O)N/N=C/c4ccc(-c5cn6ccccc6[n+]5C)cc4)cc3)cc2)cn2ccccc21,22%
13,CCN(CC)CCC(=O)Nc1ccc2sc3ccccc3c(=O)c2n1,-4%
14,O=[N+]([O-])c1ccc2nc(=S)[nH]n2c1,-4%
15,O=C(c1ccccc1)[C@H]1Nc2ccc(Cl)cc2[C@H]2OCCC[C@@H]12,-23%
16,COc1cc([N+](=O)[O-])c2ncccc2c1Br,-6%
17,O=S(=O)(c1cccc(C(F)(F)F)c1)N1c2ccccc2-n2cccc2C1c1cccnc1 (configuration not stated),-16%
18,CC(C)(C)OC(=O)NCCCCC(NC(=O)C(Cc1c[nH]c2ccccc12)NC(=O)OCC1c2ccccc2-c2ccccc21)C(=O)O (configuration not stated) (Fmoc-Trp-Lys(Boc)-OH; configuration not given here),2%
